According to PMC5540273 (PLoS ONE, 2017):

What was measured:
Conditions in all cases: concentration: 1 μM, replicates: in singlicate; n = 1
[1] = test system: PRKCH
[2] = test system: PRKCI
[3] = test system: PRKCQ
[4] = test system: PRKD1
[5] = test system: PRKD2
[6] = test system: PRKD3
[7] = test system: PRKG1
[8] = test system: PRKG2
[9] = test system: T1, PRKR
T1 construct: gene EIF2AK2

[10] = test system: PRKX
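Note: KINOMEscan kinase panel screen.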

| Structure (SMILES) | %Inh [1] [%] | %Inh [2] [%] | %Inh [3] [%] | %Inh [4] [%] | %Inh [5] [%] | %Inh [6] [%] | %Inh [7] [%] | %Inh [8] [%] | %Inh [9] [%] | %Inh [10] [%] |
| --- | --- | --- | --- | --- | --- | --- | --- | --- | --- | --- |
| Cc1ccc(-c2nc(Nc3ccncc3)c3ccccc3n2)s1 [GSK189015] | 29 | 20 | 29 | 18 | 14 | 22 | 12 | 0 | 0 | 19 |
| O=C1NC(=O)C(c2ccc(Cl)cc2)=C1Nc1ccc(O)cc1 [SB-340867] | 0 | 0 | 0 | 0 | 19 | 0 | 0 | 1 | 0 | 0 |
| CNCc1ccc2nc(NC(=O)c3ccc(C(C)(C)C)cc3)cn2c1 | 0 | 20 | 0 | 30 | 2 | 12 | 0 | 21 | 0 | 9 |
| COc1ccc(-c2coc3ccc(-c4nnc(C)o4)cc23)cc1 | 13 | 0 | 19 | 20 | 0 | 14 | 15 | 0 | 0 | 0 |
| Nc1cccc(-c2ccc3c(N)n[nH]c3c2)n1 [GSK2192730] | 0 | 8 | 10 | 0 | 0 | 8 | 0 | 0 | 10 | 23 |
